From PubChem
The full list was thinned out, with hits kept by preference.
RGS4 inhibitor = Inhibitors of Regulator of G Protein Signaling (RGS) 4: qHTS; Regulator of G-protein signaling 4 (Homo sapiens), P49798; Transcreener GDP fluorescence polarization, RGS4-accelerated GTP hydrolysis; Potency, µM (doses to about 114 µM), for the others: top-dose activity change, negative = inhibition, usual class: inhibitors; 390,000 compounds, 0.039% hits; AID 504845, 2011; note: potency is the fitted concentration of half-maximal effect; % is set by controls: 0 for no effect and ±100 for the full control effect; nearly all actives have a fitted effect of over 75% in size
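MLSMR compounds (23 nl, pin-transferred) preincubated 10 min at room temperature with a 500nM (2x) first reagent, then RGS4 at 900nM (2x) plus Transcreener GDP mix added; fluorescence polarization (620/688 nm) read before and after 90 min at 30 °C.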
S-ASM inh = Inhibitors of Secretory Acid Sphingomyelinase (S-ASM): qHTS; placental ASM, HMU-PC fluorogenic substrate, 60 min; Potency, µM (top dose mostly 57.5 µM), without a hit: at the top dose activity change, negative = inhibition, hits mostly inhibitors; 340,000 compounds, 0.006% hits; AID 504937, 2011; note: potency is the fitted concentration of half-maximal effect
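Human placenta-derived ASM preincubated with compound 10 min at room temperature, then reacted with 9 uM (final) fluorogenic HMU-PC substrate for 60 min at 37 C. Stop solution raises pH to 10; fluorescence read at Ex 386/Em 447 nm.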
mIDH1 inhibitor = qHTS for Inhibitors of mutant isocitrate dehydrogenase 1 (IDH1): qHTS; IDH1-R132H enzyme, NADPH consumption, diaphorase/resazurin fluorescence; 390,000 compounds, 0.093% hits; Potency, µM (doses to about 76.6 µM), without a hit: at the top dose activity change, negative = inhibition, actives largely listed as inhibitors; note: potency is the fitted concentration of half-maximal effect; % is set by controls: 0 for no effect and ±100 for the full control effect; nearly all actives have a fitted effect of over 65% in size
Target sequence (O75874 whole entry R132H, stated change not applied): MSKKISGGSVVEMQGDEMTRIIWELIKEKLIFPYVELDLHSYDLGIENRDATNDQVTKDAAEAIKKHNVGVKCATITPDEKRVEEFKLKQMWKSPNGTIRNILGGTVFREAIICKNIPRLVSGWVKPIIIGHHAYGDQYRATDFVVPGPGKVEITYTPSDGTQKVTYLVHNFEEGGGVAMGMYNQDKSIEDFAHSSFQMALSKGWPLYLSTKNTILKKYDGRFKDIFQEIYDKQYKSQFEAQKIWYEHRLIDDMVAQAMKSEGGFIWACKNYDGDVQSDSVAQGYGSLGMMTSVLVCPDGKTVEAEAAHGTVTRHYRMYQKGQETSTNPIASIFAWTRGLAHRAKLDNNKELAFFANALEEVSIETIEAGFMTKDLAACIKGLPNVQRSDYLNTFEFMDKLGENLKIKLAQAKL
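IDH1-R132H (0.5 ug/mL dispensed) in pH 7.5 Tris buffer was preincubated 30 min with compound, then given a substrate mix of 0.016 mM NADPH and 2 mM alpha-KG for 80 min at room temperature; remaining NADPH was read by diaphorase/resazurin fluorescence.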
ClpP mod = qHTS Assay for Activators of ClpP | 340,000 compounds, 1.9% hits | ATP-dependent Clp protease proteolytic subunit (Bacillus subtilis (strain 168)), P80244 | AID 651965, 2013 | Potency, µM (top dose mostly 57.5 µM), for inactives: at the top dose activity change, negative = active | purified B. subtilis ClpP, FRET peptide cleavage, 20 min; active = well fitted falling curve with a large enough effect; inconclusive = small, poorly fitted or top-dose-only effect; inactive = no such curve, though single readings can be large or run the other way; note: potency is the fitted concentration of half-maximal effect; the source files actives as falling curves though it sought activators and does not explain the sign; nearly all actives have a fitted effect of over 65% in size
Target sequence (P80244 whole entry, looked up): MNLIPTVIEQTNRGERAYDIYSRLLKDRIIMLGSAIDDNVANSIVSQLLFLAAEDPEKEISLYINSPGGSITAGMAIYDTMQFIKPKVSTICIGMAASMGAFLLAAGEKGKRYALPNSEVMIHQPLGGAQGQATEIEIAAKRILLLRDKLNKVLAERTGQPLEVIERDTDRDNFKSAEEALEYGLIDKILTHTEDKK
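ClpP 10 microg/mL final, pH 8 Tris/KCl buffer with BSA, glycerol, Tween-20; compound pinned in; FRET-FV substrate; RT 20 min; Ex320/Em430; ΔFRET vs ADEP 5.8 microM, DMSO, no enzyme.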
Mito fusion act = qHTS Assay for Small Molecule Inhibitors of Mitochondrial Division or Activators of Mitochondrial Fusion; S. cerevisiae fusion-defective mutant growth rescue, CellTiterGlo 48 h; Potency, µM (highest dose often 46.1 µM), inactives show at the top dose growth rescue (activation), usual class: activators; 320,000 compounds, 0.23% hits; note: potency is the fitted concentration of half-maximal effect; % of control where 0% means no effect; nearly all actives have a fitted effect of over 45% in size
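S. cerevisiae fusion-defective temperature-sensitive mutants (e.g. fzo1-1, mgm1-5) grown 48 h at 37C in YPEG (ethanol/glycerol non-fermentable) medium with 23 nl compound per well; growth rescue read as CellTiterGlo luminescence.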
LDHA inh = qHTS assay for inhibitors of human lactate dehydrogenase. activity change, % (values are at about 110 or 230 µM). 480,000 compounds, 0.15% hits. purified LDHA, NADH/diaphorase-resazurin fluorescence; stronger effect = lower value. L-lactate dehydrogenase A chain (Homo sapiens), P00338; in the data active = activity change below about -30%; inconclusive = mostly about -25% to -30%;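 note: plate controls were DMSO wells for no effect and wells without enzyme for full effect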
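LDH5 2 nM; NADH 0.06 mM, pyruvate 0.2 mM; 200 mM Tris pH 7.4, EDTA, Tween-20; 5 min RT. Detection: diaphorase 0.133 mg/mL + resazurin 37 µM, fluorescence ex540/em590 at 0 and 20 min; normalized to enzyme-free and DMSO wells.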
IDH1 autofl = qHTS for Inhibitors of mutant isocitrate dehydrogenase 1 (IDH1): Cherrypicks Autofluorescence Interference; shares compounds with mIDH1 inhibitor; Resorufin detection reagent fluorescence interference, cell-free; inhibition of signal, % at 51.2 µM; 750 tested, under 10 active; AID 623980, 2012;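 note: 0% = wells with normal resorufin and full inhibition = wells lacking resorufin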
WT IDH1 inh = qHTS for Inhibitors of mutant isocitrate dehydrogenase 1 (IDH1): Cherrypicks in WT IDH1. shares compounds with mIDH1 inhibitor. WT IDH1 enzyme, NADPH diaphorase/resazurin fluorescence. Potency, µM (doses to about 115 µM), for inactives: at the top dose activity change, negative = inhibition, usual class: inhibitors. 750 compounds, 9% hits. AID 623995, 2012;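 note: potency is the fitted concentration of half-maximal effect; 0% = full WT IDH1 enzyme control and full inhibition = no enzyme wells; nearly all actives have a fitted effect of over 55% in size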
Target sequence (O75874 whole entry, looked up): as the sequence (O75874 whole entry R132H, stated change not applied) above, with H132R counted along it
mIDH1 confirm = qHTS for Inhibitors of mutant isocitrate dehydrogenase 1 (IDH1): Confirmation of Cherrypicks; 750 compounds, 83% hits; Potency, µM (highest dose often 76.6 µM), inactives show top-dose activity change, negative = inhibition, hits mostly inhibitors; shares compounds with mIDH1 inhibitor; IDH1 R132H enzyme, NADPH diaphorase/resazurin fluorescence; note: potency is the fitted concentration of half-maximal effect; nearly all actives have a fitted effect of over 50% in size
* = called active by the depositor; ? = inconclusive; · = no result given; [ ] = dose if it differs, or a comment. Unless noted, calls come from the whole dose curve; as a rule, active = well fitted curve in the direction sought with a large enough effect; inconclusive = small, poorly fitted or top-dose-only effect, or another doubt; inactive = no such curve, though single readings can be large; an effect the other way counts as inactive or inconclusive.

SMILES	RGS4 inhibitor	S-ASM inh	mIDH1 inhibitor	ClpP mod	Mito fusion act	LDHA inh	IDH1 autofl	WT IDH1 inh	mIDH1 confirm
CC(=O)C1=C(OC(=O)c2ccc(C)cc2)c2ccccc2S(=O)(=O)N1C(C)C	·	·	·	·	·	3	·	·	·
CC(C)Oc1ccc(CNC(=O)CCCn2c(=O)c3cccn3c3cccnc32)cc1	-13%	·	12%	4%	·	-7	·	·	·
COCCCNC(=O)c1cc(Nc2ccc(C)c(C)c2)nc2ccccc12	·	·	·	·	·	5	·	·	·
N#Cc1c2c(c(Nc3ccc(F)cc3)n3c1nc1ccccc13)CCCC2	-15%	12%	?	-8%	·	-9	3	-1%	22µM*
Nc1nccnc1C(=O)NCCc1ccsc1	·	·	·	·	·	0	·	·	·
O=C(O)c1cnn(-c2nc(-c3ccc(Cl)cc3)cs2)c1C(F)(F)F	-1%	13%	2%	·	-1%	-20	·	·	·
Cc1ccc(NC(=O)N(Cc2ccc3c(c2)OCO3)Cc2cc3cc4c(cc3[nH]c2=O)OCCO4)cc1	-35%	-19%	-1%	?	13%	-6	·	·	·
CCOC(=O)c1c(CSC(=N)N)n(C)c2cc(Br)c(OC(C)=O)cc12	-15%	-4%	?	·	-4%	1	-9	2%	14µM*
O=C(Nc1nnc(SCc2ccc(F)cc2)s1)c1ccc2ncsc2c1	4%	-1%	52µM*	-14%	13%	-2	-2	-16%	50µM*
COC(=O)C1=CNC=C(C(=O)OC)C1c1cccc(Br)c1	·	·	·	·	·	-18	·	·	·
CCN(Cc1ccc(OC)c(F)c1)C(=O)c1nn(C)c(=O)c2ccccc12	·	·	·	·	·	-5	·	·	·
CCOC(=O)C(N)c1ccc(Cl)cc1 (stereo not drawn)	·	·	·	·	·	9	·	·	·
O=C(Nc1ccc(OC(F)(F)C(F)F)c(NC(=O)c2ccc(F)cc2)c1)c1ccc(F)cc1	-15%	-2%	8%	-1%	·	0	·	·	·
Brc1ccc(-c2nnc(CN3CCN(c4ccccc4)CC3)o2)s1	·	·	·	·	·	1	·	·	·
O=C(NCCCN1CCOCC1)c1cc2c(=O)[nH]c3ccccc3c2s1	3%	3%	5%	-10%	0%	-1	·	·	·
Cc1cc(C)nc(NC(=O)c2csc3ccccc23)n1	·	·	·	·	·	-7	·	·	·
Cc1cc(C)cc(N(C(=O)Cc2cccs2)C(C(=O)NC2CCCCC2)c2ccccn2)c1 (stereo not drawn)	-20%	0%	?	2%	-4%	0	3	10%	14µM*
Cc1cccc(NC(=O)C(Sc2ccccc2)c2ccccc2)c1C (stereo not drawn)	·	·	·	·	·	-2	·	·	·
CSc1ccc(CNC(=O)Cn2c(-c3cccs3)cc3cc(F)ccc32)cc1	-8%	·	-14%	?	·	-6	·	·	·
O=C(c1ccco1)N1CCN(c2c(-c3ccccc3)c3cc(Cl)ccc3[nH]c2=O)CC1	-21%	-12%	?	-6%	-3%	-2	-7	-2%	22µM*
COc1cc(NS(=O)(=O)c2ccc(NC(=S)NC(=O)/C=C/c3ccc(F)cc3)cc2)ncn1	35%	-17%	6.6µM*	-1%	-3%	-13	-8	11µM*	1.4µM*
Cc1ccc(OCCC(=O)OCC(=O)c2c(N)n(CC(C)C)c(=O)n(C)c2=O)cc1	4%	-11%	-13%	1%	-1%	-2	·	·	·
COc1cc(CNC(=O)c2ccccc2-c2nc(-c3ccc(F)cc3)no2)cc(OC)c1OC	·	·	·	·	·	1	·	·	·
CC[C@]12c3[nH]c4cc(-c5ccco5)ccc4c3CCN1C(=O)[C@@H](CC(=O)NC/C=C(\C)CCC=C(C)C)C[C@@H]2C(=O)N1CCN(C(=O)C2CC2)CC1	?	7%	35µM*	4%	·	2	-1	-2%	-13%
CCCc1nc(N2CCN(CC(=O)N3CCOCC3)CC2)c(C#N)c2c1CCC2	·	·	·	·	·	-23	·	·	·
O=C(CCCC(=O)N(c1ccc2c(c1)OCCO2)C(C(=O)NC1CCCCC1)c1ccc(F)cc1)Nc1ccccn1 (stereo not drawn)	22%	6%	9.3µM*	-1%	0%	-5	-8	2%	13µM*
O=c1cc(N2CCCCC2)c(-c2ccccc2)nn1Cc1c(Cl)cccc1Cl	-23%[11.4 µM]	-19%	21µM*	-6%	3%	1	4	9%	14µM*
CCOC(=O)NN=C1c2ccccc2-c2ccccc21	-17%	-2%	6%	0%	-4%	-2	·	·	·
N#CC1=C(N)C2=CCCC[C@H]2[C@H](c2cccc(F)c2)C1(C#N)C#N	?	12%	46µM*	6%	?	9	-8	48%	45µM*
COc1c(O)cc2oc(-c3ccc(O)cc3)cc(=O)c2c1O	-3%	-7%	4%	0%	-5%	1	·	·	·
